Results on five molecules are retold here after ChEMBL document CHEMBL1961873, “Compounds: GSK PKIS; Assays: Nanosyn kinase panel” (2012).

The target in assay [1] is Calcium/calmodulin-dependent protein kinase type II subunit alpha (Homo sapiens) (UniProt Q9UQM7). Particulars: at 1 µM.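 Also: reported value is a mean percent inhibition of CAMK2A.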
In assay [2] the target is Calcium/calmodulin-dependent protein kinase type II subunit delta (Homo sapiens) (UniProt Q13557). Particulars: at 0.1 µM.
The target is the same in assay [3]. Particulars: at 1 µM.
For assay [4], the target named is T1, Calcium/calmodulin-dependent protein kinase type IV (Homo sapiens) (UniProt Q16566).
T1 sequence (whole entry): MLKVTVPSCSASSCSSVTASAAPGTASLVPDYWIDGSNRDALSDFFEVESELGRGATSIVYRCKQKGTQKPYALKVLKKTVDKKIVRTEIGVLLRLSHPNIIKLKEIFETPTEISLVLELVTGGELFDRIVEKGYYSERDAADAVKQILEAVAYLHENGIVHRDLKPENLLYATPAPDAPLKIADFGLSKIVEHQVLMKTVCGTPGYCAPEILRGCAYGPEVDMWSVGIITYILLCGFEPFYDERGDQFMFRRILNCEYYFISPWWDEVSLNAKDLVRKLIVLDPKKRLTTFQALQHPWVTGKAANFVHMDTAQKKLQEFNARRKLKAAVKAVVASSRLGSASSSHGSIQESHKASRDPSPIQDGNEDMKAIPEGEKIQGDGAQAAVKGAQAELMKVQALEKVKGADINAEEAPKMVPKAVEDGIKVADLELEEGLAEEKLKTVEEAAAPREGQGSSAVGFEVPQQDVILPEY
The note with it: at 0.1 µM.

In assay [5] the target is T1, Calcium/calmodulin-dependent protein kinase type IV (Homo sapiens). The note with it: at 1 µM.
The target of assay [6] is T2, Serine/threonine-protein kinase Chk1 (Homo sapiens) (UniProt O14757).
T2 sequence (whole entry): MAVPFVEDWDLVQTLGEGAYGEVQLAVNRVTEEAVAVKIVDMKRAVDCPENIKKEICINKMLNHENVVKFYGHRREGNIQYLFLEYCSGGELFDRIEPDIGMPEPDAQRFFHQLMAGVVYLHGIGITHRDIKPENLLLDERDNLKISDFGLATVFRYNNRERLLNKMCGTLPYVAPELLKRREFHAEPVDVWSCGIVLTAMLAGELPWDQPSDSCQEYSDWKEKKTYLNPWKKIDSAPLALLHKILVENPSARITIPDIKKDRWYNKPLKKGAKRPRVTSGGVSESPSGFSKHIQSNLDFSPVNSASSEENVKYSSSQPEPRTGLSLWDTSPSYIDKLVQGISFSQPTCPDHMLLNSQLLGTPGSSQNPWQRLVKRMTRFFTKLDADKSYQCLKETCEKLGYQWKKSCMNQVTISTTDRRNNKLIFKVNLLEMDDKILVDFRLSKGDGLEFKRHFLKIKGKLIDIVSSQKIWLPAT
Particulars: at 0.1 µM.

Assay [7] deals with T2, Serine/threonine-protein kinase Chk1 (Homo sapiens). The note with it: at 1 µM.
Assay [8] concerns the target Serine/threonine-protein kinase Chk2 (Homo sapiens) (UniProt O96017). Particulars: at 0.1 µM.
Assay [9] shares this target. The note with it: at 1 µM.
For assay [10], the target named is Death-associated protein kinase 1 (Homo sapiens) (UniProt P53355). The note with it: at 0.1 µM.
For assay [11] the target is unchanged. The note with it: at 1 µM.
Assay [12] concerns the target T3, Serine/threonine-protein kinase DCLK2 (Homo sapiens) (UniProt Q8N568).
T3 sequence (whole entry): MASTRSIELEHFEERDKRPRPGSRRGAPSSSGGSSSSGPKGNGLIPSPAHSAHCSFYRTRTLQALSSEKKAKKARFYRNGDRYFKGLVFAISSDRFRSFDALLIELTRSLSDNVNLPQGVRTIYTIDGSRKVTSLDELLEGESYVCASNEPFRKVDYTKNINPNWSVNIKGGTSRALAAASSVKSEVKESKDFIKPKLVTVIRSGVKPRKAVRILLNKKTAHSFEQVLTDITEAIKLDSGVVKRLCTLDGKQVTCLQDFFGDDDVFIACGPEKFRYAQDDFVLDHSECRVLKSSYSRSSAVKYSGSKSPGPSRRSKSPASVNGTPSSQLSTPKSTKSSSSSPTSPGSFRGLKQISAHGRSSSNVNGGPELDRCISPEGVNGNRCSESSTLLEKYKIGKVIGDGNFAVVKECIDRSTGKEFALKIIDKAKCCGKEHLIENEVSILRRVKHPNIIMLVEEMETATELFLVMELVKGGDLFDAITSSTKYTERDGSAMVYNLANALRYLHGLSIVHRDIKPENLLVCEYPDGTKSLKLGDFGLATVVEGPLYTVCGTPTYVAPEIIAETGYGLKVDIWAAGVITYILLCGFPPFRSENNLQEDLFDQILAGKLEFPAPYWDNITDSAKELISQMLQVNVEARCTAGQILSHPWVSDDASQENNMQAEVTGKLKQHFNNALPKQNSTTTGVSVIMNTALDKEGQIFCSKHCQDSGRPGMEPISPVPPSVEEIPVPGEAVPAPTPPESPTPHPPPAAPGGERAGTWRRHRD
The note with it: at 0.1 µM.

The target of assay [13] is T3, Serine/threonine-protein kinase DCLK2 (Homo sapiens). Particulars: at 1 µM.
The target of assay [14] is MAP kinase-activated protein kinase 2 (Homo sapiens) (UniProt P49137). The note with it: at 0.1 µM.
Assay [15] has the same target. Particulars: at 1 µM.
For assay [16], the target named is MAP kinase-activated protein kinase 3 (Homo sapiens) (UniProt Q16644). Particulars: at 0.1 µM.
Assay [17] shares this target. The note with it: at 1 µM.
Assay [18] has as its target Serine/threonine-protein kinase MARK1 (Homo sapiens) (UniProt Q9P0L2). Particulars: at 0.1 µM.
The target is the same in assay [19]. Particulars: at 1 µM.
In assay [20] the target is MAP/microtubule affinity-regulating kinase 3 (Homo sapiens) (UniProt P27448). The note with it: at 0.1 µM.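 Also: mean percent inhibition of MARK3 kinase activity, measured within the GSK PKIS screening panel.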

Chain of Death-associated protein kinase 1 (Homo sapiens) (P53355 whole entry, looked up): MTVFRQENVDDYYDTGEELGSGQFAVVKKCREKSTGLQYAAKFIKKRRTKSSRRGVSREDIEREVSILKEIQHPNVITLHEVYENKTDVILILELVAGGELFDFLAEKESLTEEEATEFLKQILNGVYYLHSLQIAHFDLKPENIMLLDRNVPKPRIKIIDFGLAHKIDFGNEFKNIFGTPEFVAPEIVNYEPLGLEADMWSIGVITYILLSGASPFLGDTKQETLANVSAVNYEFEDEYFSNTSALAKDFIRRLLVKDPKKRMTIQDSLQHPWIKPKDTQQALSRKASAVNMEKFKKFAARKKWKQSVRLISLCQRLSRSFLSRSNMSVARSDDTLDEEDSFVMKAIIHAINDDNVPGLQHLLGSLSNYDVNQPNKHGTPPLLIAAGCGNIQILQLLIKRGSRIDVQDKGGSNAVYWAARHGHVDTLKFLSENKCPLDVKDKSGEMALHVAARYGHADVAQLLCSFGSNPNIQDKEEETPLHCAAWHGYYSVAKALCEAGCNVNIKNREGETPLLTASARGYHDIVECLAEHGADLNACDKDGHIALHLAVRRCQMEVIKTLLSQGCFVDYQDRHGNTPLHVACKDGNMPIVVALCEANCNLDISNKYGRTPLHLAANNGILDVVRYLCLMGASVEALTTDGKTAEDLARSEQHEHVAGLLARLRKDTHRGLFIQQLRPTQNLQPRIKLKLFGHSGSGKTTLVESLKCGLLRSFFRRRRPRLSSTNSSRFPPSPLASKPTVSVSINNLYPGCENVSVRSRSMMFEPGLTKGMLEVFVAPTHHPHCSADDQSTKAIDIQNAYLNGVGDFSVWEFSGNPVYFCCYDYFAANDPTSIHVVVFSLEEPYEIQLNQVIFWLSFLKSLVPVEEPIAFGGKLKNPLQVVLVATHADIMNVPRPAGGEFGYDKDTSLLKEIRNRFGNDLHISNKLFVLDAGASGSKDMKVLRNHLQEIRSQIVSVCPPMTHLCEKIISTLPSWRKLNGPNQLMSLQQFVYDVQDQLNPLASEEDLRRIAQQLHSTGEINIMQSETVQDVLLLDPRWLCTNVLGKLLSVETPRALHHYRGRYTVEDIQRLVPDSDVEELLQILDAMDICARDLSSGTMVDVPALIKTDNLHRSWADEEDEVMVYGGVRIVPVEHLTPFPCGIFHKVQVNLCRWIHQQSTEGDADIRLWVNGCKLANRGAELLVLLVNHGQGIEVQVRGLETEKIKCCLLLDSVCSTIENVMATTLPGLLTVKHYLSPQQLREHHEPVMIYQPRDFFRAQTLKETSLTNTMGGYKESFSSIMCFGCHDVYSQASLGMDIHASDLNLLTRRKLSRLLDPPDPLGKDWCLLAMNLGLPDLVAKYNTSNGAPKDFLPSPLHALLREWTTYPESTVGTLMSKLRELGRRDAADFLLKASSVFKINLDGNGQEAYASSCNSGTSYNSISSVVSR
Chain of Serine/threonine-protein kinase MARK1 (Homo sapiens) (Q9P0L2 whole entry, looked up): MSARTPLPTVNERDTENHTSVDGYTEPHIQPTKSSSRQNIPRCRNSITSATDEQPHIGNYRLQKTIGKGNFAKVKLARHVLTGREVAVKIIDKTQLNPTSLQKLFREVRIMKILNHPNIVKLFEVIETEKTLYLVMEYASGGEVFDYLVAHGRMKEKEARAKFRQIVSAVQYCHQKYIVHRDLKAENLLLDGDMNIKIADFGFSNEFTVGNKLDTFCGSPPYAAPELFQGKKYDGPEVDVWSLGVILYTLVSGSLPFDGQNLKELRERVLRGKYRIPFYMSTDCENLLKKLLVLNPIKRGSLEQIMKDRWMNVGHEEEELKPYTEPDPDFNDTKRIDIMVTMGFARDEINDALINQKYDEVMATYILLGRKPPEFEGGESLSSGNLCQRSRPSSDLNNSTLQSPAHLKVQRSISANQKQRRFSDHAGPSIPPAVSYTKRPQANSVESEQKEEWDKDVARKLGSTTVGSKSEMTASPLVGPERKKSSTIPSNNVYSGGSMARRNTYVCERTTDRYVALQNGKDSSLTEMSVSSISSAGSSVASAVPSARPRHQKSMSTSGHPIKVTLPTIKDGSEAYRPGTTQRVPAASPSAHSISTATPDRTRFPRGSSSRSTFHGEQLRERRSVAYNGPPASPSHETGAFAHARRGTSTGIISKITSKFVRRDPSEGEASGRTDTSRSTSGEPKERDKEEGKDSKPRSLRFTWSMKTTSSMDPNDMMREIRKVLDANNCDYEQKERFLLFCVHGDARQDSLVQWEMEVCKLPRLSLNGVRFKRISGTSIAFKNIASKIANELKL
Chain of Calcium/calmodulin-dependent protein kinase type II subunit alpha (Homo sapiens) (Q9UQM7 whole entry): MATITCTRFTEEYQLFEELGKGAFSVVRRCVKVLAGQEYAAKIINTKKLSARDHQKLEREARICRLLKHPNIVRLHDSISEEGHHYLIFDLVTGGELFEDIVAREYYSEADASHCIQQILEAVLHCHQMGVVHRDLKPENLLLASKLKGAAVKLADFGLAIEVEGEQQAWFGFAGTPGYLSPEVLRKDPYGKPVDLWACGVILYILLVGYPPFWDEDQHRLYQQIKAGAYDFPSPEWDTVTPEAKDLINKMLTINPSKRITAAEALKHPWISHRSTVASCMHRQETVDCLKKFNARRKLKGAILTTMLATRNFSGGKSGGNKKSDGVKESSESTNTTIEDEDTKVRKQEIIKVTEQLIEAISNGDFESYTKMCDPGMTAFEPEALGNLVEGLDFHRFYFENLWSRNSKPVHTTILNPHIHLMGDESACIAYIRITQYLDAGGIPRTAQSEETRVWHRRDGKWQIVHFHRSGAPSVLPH
Chain of Serine/threonine-protein kinase Chk2 (Homo sapiens) (O96017 whole entry): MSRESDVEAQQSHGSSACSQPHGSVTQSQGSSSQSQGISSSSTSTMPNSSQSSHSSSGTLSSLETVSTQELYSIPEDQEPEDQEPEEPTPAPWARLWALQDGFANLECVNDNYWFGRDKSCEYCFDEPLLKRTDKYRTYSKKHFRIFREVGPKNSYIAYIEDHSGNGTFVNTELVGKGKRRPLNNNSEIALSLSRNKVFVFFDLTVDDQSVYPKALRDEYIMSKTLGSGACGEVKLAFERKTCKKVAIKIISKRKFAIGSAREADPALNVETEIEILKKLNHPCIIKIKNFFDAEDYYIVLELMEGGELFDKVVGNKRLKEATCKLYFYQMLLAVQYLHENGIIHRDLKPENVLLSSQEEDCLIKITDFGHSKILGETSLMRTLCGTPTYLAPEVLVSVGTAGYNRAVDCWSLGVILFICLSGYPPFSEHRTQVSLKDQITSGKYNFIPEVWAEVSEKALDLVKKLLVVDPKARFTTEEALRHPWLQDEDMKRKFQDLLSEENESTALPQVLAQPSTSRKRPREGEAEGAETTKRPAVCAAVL
Chain of MAP kinase-activated protein kinase 2 (Homo sapiens) (P49137 whole entry, looked up): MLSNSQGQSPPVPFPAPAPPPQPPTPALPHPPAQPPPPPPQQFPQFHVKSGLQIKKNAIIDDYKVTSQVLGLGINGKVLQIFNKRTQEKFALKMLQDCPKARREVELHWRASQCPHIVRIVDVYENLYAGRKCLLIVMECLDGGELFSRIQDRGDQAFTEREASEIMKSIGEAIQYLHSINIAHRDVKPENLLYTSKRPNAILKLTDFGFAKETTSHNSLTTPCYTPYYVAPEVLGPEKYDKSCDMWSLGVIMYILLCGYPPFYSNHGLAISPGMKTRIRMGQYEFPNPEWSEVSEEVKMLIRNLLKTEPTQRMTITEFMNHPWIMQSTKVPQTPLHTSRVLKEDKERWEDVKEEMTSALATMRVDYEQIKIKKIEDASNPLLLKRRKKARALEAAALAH
Chain of Calcium/calmodulin-dependent protein kinase type II subunit delta (Homo sapiens) (Q13557 whole entry): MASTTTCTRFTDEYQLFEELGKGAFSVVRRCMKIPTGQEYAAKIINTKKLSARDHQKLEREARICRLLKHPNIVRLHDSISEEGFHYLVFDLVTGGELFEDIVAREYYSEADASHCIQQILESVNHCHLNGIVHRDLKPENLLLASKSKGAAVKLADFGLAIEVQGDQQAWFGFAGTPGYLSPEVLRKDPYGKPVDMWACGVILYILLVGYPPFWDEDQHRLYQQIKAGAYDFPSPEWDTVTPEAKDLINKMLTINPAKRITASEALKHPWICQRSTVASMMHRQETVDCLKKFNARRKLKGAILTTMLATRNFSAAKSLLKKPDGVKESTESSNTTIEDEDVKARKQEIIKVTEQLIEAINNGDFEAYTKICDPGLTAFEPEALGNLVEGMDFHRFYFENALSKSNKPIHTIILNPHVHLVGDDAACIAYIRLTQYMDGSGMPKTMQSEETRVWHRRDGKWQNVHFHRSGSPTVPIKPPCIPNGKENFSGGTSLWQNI
Chain of MAP kinase-activated protein kinase 3 (Homo sapiens) (Q16644 whole entry, looked up): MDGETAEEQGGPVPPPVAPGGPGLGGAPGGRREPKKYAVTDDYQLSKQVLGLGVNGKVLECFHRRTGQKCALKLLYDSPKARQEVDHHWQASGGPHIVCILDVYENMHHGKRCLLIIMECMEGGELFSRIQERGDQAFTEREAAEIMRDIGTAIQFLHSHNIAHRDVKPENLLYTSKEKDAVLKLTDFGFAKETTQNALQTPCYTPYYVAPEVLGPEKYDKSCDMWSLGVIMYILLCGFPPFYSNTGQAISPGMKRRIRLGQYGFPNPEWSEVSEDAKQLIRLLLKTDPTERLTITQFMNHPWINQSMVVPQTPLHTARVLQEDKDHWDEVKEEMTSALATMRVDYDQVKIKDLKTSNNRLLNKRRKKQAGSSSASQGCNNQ

On to `COc1cccc(-n2ncc3c(N/N=C/c4ccc(C(=O)NCCN(C)C)cc4)ncnc32)c1`, for which the inhibition is 10.4% in assay [1]; 8.19% in [2]; 36.1% in assay [3]; 0.48% in assay [4]; 1.87% in assay [5]; 2.47% in [6]. The inhibition in [7] was determined as 5.69%; in assay [8], 0.95%; in assay [9] it was 3.14%; in assay [10], 3.46%; in [11], 4.78%; in assay [12], 1.42%. Also, the inhibition is 0.78% in assay [13]; 0.79% in assay [14]; 1.08% in assay [15]; 1.89% in assay [16]; 4.06% in assay [17]; 4.25% in [18]. In addition, the inhibition in assay [19] was 16.7%; in assay [20], 4.78%.

For the molecule `Cc1cc(O)cc(C)c1/C=C/c1cncc(C(N)=O)c1`, the inhibition in assay [1] was found to be 2.76%; in assay [2], 2.47%; in assay [3], 6.44%; in [4] it was 0.89%; in [5], 1.57%; in assay [6] it was 2.8%. In addition, the inhibition in assay [7] is 0.66%; in assay [8] it was 0.67%; in assay [9] it was 4%; in assay [10], 1.68%; in assay [11], 1.91%; in assay [12], 1.42%. The inhibition in assay [13] is 3.35%; in assay [14], 1.06%; in assay [15], 0.98%; in assay [16], 1.57%; in assay [17] it was 1.76%; in assay [18], 2.85%. Also, the inhibition was 3.03% in assay [19] and 3.52% in assay [20].

For the molecule `COc1cc2c(cc1Nc1nc(Nc3cccc(F)c3C(N)=O)c3cc[nH]c3n1)N(C(=O)CN1CCN(C(C)C)CC1)CC2`, the inhibition in [1] was 8.11%; in assay [2], 2.82%; in assay [3], 7.41%; in assay [4], 2.31%; in assay [5], 7.37%; in assay [6] it was -0.51%. Moreover, the inhibition in assay [7] came to 4.94%; in assay [8], 6.05%; in assay [9], 29.8%; in assay [10] it was 2.3%; in [11], 5.15%; in [12], 4.68%. In addition, the inhibition stood at 1.43% in [13]; 1.04% in assay [14]; 2.85% in [15]; 3.25% in assay [16]; 5.17% in [17]; 1.44% in assay [18]. The figures for the inhibition in assay [19] and in [20] were 3.35% and 3.73%, respectively.

Turning to `COC(=O)Nc1nc2cc(Oc3ccc(NC(=O)Nc4ccccc4)cc3)ccc2[nH]1`, the inhibition in assay [1] is 1.94%; in assay [2] it was 1.6%; in assay [3], 1.54%; in assay [4], -1.32%; in assay [5], -2.54%; in [6] it was -0.71%. The inhibition was 3.92% in assay [7]; 1.94% in assay [8]; 3.46% in [9]; 3.21% in assay [10]; 3.19% in [11]; -1.72% in assay [12]. Besides, the inhibition in assay [13] was 5.13%; in [14], 1.49%; in assay [15], 1.44%; in [16], 1.74%; in [17] it was 2.32%; in assay [18] it was 2.28%. The inhibition was determined as 4.31% in assay [19] and 1.57% in assay [20].

In the case of `COc1cc(Nc2ncc(-c3ccccc3)o2)cc(OC)c1`, the inhibition was 1.52% in assay [1]; 3.94% in assay [2]; 7.34% in assay [3]; -1.03% in assay [4]; -1.65% in [5]; 1.69% in [6]. Also, the inhibition in [7] was 0.7%; in [8] it was 4.6%; in assay [9], 5.38%; in assay [10], 2.51%; in assay [11] it was -0.73%; in assay [12] it was 1.65%. Also, the inhibition was determined as 1.7% in [13]; 2.4% in assay [14]; 1.2% in [15]; 3.76% in assay [16]; 3.61% in [17]; 1.26% in [18]. In addition, the results for the inhibition in [19] and in assay [20] were 4.72% and 3.35%, respectively.
